Compound activity (PubChem)
The list is not random: actives were taken first. Their share in the collection is about 6.6%.
KB-3-1 tox = KB-3-1 parental cell cytotoxicity | KB-3-1 viability, CellTiter-Glo ATP luminescence, 72 h | Potency, µM (top dose mostly 46.1 µM), hits mostly cytotoxic | 400,000 compounds, 1.4% hits | AID 1347075; note: % is set by controls: 0 for no effect and ±100 for the full control effect; nearly all actives have a fitted effect of over 60% in size
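KB-3-1 parental drug-naive adenocarcinoma cells in DMEM/10% FBS, incubated 72 h at 37 C with pin-transferred compounds across a concentration series. Viability by CellTiter-Glo luminescence; concentration-response curves fitted after normalization.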
SW480 rerep = inducers of DNA re-replication in SW480 colon cancer cells | 340,000 compounds, 1.8% hits | Potency, µM (highest dose often 46.1 µM), inactives show at the top dose re-replication activation, most hits filed as activators | AID 624297 | SW480 DNA re-replication, Hoechst DNA content imaging, 48 h; note: % of control where 0% means no effect; nearly all actives have a fitted effect of over 55% in size
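Treated cells incubate 48 hr (37 C, 5% CO2), are stained 40 min with Hoechst, and nuclear fluorescence is enumerated; a rise in nuclei with high DNA signal marks re-replication.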
KB-V1 cytotox = KB-V1 MDR subline cytotoxicity. KB-V1 MDR cells viability, CellTiter-Glo, 72 h. Potency, µM (titrated, usually from 46.1 µM), actives largely listed as cytotoxic. 400,000 compounds, 3.4% hits. AID 1347076; note: % is set by controls: 0 for no effect and ±100 for the full control effect; nearly all actives have a fitted effect of over 60% in size
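Compound-treated KB-V1 multidrug-resistant cells, 72 h, 37 degrees C; viability by CellTiter-Glo. Fitted qHTS curves give the values.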
MCF10A rereplic = induces DNA re-replication in MCF 10a normal breast cells | MCF 10A DNA re-replication, Hoechst nuclear intensity, 48 h | Potency, µM (titrated, usually from 46.1 µM), without a hit: at the top dose activity, positive = re-replication, usual class: activators | 350,000 compounds, 2.9% hits | AID 624296; note: % of control where 0% means no effect; nearly all actives have a fitted effect of over 50% in size
TSG101-PTAP inh = blocks PTAP/TSG101 interaction to inhibit HIV-1 budding; Fluorescence polarization, FITC-PTAP peptide / Tsg101 binding; AID 493005; Q99816; Potency, µM (titrated, usually from 115 µM), inactives show at the highest dose activity change, negative = inhibition, usual class: inhibitors; 340,000 tested, under 10 active; active = well fitted inhibition curve with a large enough effect in the main read-out, with a control signal flat, not every such curve was filed as active; inconclusive = small, poorly fitted or top-dose-only effect, or effect the other way, or a change in a side signal; inactive = no such curve, though single readings can be large or run the other way; note: % of control where 0% means no effect
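Fluorescence polarization binding of Tsg101 binding domain (10 uM final) to FITC-labeled PTAP peptide (50 nM final) in HEPES pH 7.5 buffer with NaCl, Tween 20, EDTA, TCEP. Compounds added before peptide; binding 20 min at RT.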
RGS4 inh = inhibitors of human regulator of G protein signaling 4. Transcreener GDP fluorescence polarization, RGS4-accelerated GTP hydrolysis. AID 504845. P49798. 390,000 compounds, 0.039% hits. Potency, µM (series often up to 114 µM), inactives show top-dose activity change, negative = inhibition, most hits filed as inhibitors; note: % is set by controls: 0 for no effect and ±100 for the full control effect; nearly all actives have a fitted effect of over 75% in size
Target sequence (P49798 whole entry, looked up): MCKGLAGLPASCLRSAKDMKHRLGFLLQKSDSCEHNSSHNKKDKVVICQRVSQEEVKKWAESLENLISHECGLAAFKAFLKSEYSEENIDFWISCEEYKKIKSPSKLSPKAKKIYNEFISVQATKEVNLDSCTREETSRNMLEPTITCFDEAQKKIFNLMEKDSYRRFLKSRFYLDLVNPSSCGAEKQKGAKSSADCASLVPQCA
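MLSMR compounds (23 nl, pin-transferred) preincubated 10 min at room temperature with a 500nM (2x) first reagent, then RGS4 at 900nM (2x) plus Transcreener GDP mix added; fluorescence polarization (620/688 nm) read before and after 90 min at 30 °C.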
* = called active by the depositor; i = inactive; ? = inconclusive; · = no result given; ! = not confirmed by another sample. Unless noted, calls come from the whole dose curve; as a rule, active = well fitted curve in the direction sought with a large enough effect; inconclusive = small, poorly fitted or top-dose-only effect, or another doubt; inactive = no such curve, though single readings can be large; an effect the other way counts as inactive or inconclusive. Potency is the fitted concentration of half-maximal effect.

SMILES	KB-3-1 tox	SW480 rerep	KB-V1 cytotox	MCF10A rereplic	TSG101-PTAP inh	RGS4 inh
CCOC(=O)c1c(C)c(C(=O)NCCOC)c(C)n1CC	i	-10%	i	0%	1%	1%
CCc1ccc(CNC(=O)Cn2nc(C)c3nn(-c4ccc(Cl)cc4)c(C)c3c2=O)cc1	·	·	·	·	·	-16%
CC(C)(C)c1ccc(NC(=O)CSc2nnc3scc(-c4ccccc4)n23)cc1	i	·	?	·	·	0%
CCOC(=O)c1[nH]c(C)c(C(=O)Nc2ccc(C)c(Cl)c2)c1C	?	?	i	21µM*	0%	3%
CC(C)(C)c1ccc(C(=O)Nc2sc3c(c2C(=O)O)CCC3)cc1	3.3µM*	-4%	?	21µM*	0%	-23%
Cc1ccc(C2N(c3ccccc3)C(=O)N3CCCN23)cc1 (centres undefined)	i	0.52µM*	i	3%	-7%	17%
COc1ccc(-c2cc3nc4c(c(N5CCC6(CC5)OCCO6)n3n2)CCC4)cc1	?	-6%	i	1%	-1%	7%
Cc1cc(C)c(NC(=O)CSc2n[nH]c(-c3ccccc3Cl)n2)c(C)c1	i	·	?	·	·	19%
Cc1nc2ccc(S(=O)(=O)CCC(=O)Nc3ccc(F)cc3C)cc2s1	i	·	i	·	·	-35%
CSc1ccc(/C=C/c2nc3ccccc3n2S(=O)(=O)c2ccc(Br)cc2)cc1	?	·	?	·	·	-26%
COc1ccc(/C=N/NC(=O)c2ccn[nH]2)cc1COc1ccc(Cl)cc1	?	?	i	?	-6%	-7%
O=C(Nc1ncc([N+](=O)[O-])s1)c1ccc2c(c1)OCO2	23µM*	8%	?	-3%	-2%	-26%
O=C(Nc1ccc2c(c1)OCCO2)C(CCc1ccccc1)N1CCC(Cc2ccccc2)CC1 (centres undefined)	i	·	23µM*	·	·	·
c1ccc(Cn2c[n+](Cc3ccccc3)c3ccccc32)cc1	23µM*	-1%	i	1%	-5%	1%
COc1ccc(S(=O)(=O)N(C)C)cc1NC(=O)c1ccc(OCC2CCCO2)cc1 (centres undefined)	i	·	i	·	·	·
Cc1c(Cl)cccc1NC(=O)CSc1ncccc1C(=O)Oc1ccccc1Cl	·	·	·	·	·	24%
COc1ccc(NC(=O)C(=O)NCC2CCCN2S(=O)(=O)c2ccc(C)cc2)cc1 (centres undefined)	0.15µM*	?	0.23µM*	?	-6%	1%
COc1cnc(-c2ccccn2)nc1N(C)C	?	18µM*	21µM*	13%	-2%	-13%
S=C(NCCc1ccccc1)Nc1ccccn1	i	-8%	16µM*	2%	0%	-28%
CC(=O)N1c2ccc(S(=O)(=O)NCCC(=O)Nc3ccc(Br)c(C)c3)cc2CC1C (centres undefined)	?	·	i	·	·	3%
Cc1cc(OCC(=O)Nc2cc(S(=O)(=O)N3CCOCC3)ccc2N2CCCC2)ccc1C(C)C	i	2%	7.3µM*	11%	0%	-24%
CC(C)c1nn2c(=O)cc(COC(=O)c3ccccc3NC(=O)C3CCCCC3)nc2s1	·	·	·	·	·	-1%
COc1ccc(-c2ccc3c(c2)O[C@@H](CN(C)C(=O)c2ccccc2F)[C@@H](C)CN([C@@H](C)CO)S3(=O)=O)cc1	i	·	i	·	·	·
CCc1cc(=O)oc2cc(OS(C)(=O)=O)ccc12	i	-5%	i	-3%	-4%	-10%
Cc1ccc(-c2noc(-c3ccc(NCc4ccco4)c([N+](=O)[O-])c3)n2)cc1	i	·	i	·	·	11%
Cc1cccc(CS(=O)(=O)c2ncc(Cl)c(C(=O)NCc3ccccc3)n2)c1	i	?	i	13µM*	-1%	?
COc1ccc([N+](=O)[O-])cc1NC(=O)C(C)OC(=O)/C=C/c1ccco1 (centres undefined)	i	-105%	?	0%	-2%	9%
COc1ccc(-c2nc3ccc(Cl)cn3c2NC2CCCCC2)cc1SC1CCCCC1	?	-1%	i	16µM*	·	9%
O=C(/C=C/c1cccs1)N1CCN(c2ccc(O)cc2)CC1	?	?	i	16µM*	-3%	10%
